According to the supplement of paper PMC6555819:

Columns and labels:
Test in all cases: PBM binding z-score (relative to random genomic background probes); higher = stronger binding; sequences stand for … in GC…GCGATTGACAGCGTAGAATGAAGG
[1] = test system: PPARg:RXRa DBDmut IVT, anti-RXR (DBD mutation: RXRa K156A/R161A, NR concentration 270 nM, RXRa partner concentration 90 nM)
Outline: (§1)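 Custom Agilent 4×180K protein-binding microarrays carried double-stranded probes, each with a 34-nt variable region. These regions held direct-repeat seeds, single-nucleotide variants, half-site ablations and random human genomic background sequences. Ligand-free nuclear receptor dimers were incubated on the arrays for 1 h, antibodies against each partner (one per run) detected binding, and scanned fluorescence was regression-normalized. Binding z-scores take the random background probes as reference.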

[2] = test system: PPARg:RXRa IVT, anti-PPARg (NR concentration 270 nM, RXRa partner concentration 90 nM)
Outline: as §1

[3] = test system: PPARg DBDmut:RXRa IVT, anti-PPARg (DBD mutation: PPARg1 K132A/R137A, NR concentration 270 nM, RXRa partner concentration 90 nM)
Outline: as §1

[4] = test system: PPARg DBDmut IVT, anti-PPARg (DBD mutation: PPARg1 K132A/R137A, NR concentration 270 nM)
Outline: as §1

[5] = test system: PPARg homodimer (NR concentration 180 nM)
Outline: as §1

[6] = test system: PXR:RXRa (NR concentration 270 nM, RXRa partner concentration 90 nM)
Outline: as §1

[7] = test system: PXR homodimer (NR concentration 270 nM)
Outline: as §1

[8] = test system: RARa:RXR (NR concentration 270 nM, RXRa partner concentration 90 nM)
Outline: as §1

[9] = test system: RARa homodimer (NR concentration 270 nM)
Outline: as §1

[10] = test system: RARb:RXRa (NR concentration 270 nM, RXRa partner concentration 90 nM)
Outline: as §1

[11] = test system: RARb homodimer (NR concentration 270 nM)
Outline: as §1

[12] = test system: RARg:RXRa (NR concentration 270 nM, RXRa partner concentration 90 nM)
Outline: as §1

[13] = test system: RARg homodimer (NR concentration 270 nM)
Outline: as §1

[14] = test system: RXRa DBDmut IVT, anti-RXR (DBD mutation: RXRa K156A/R161A, NR concentration 90 nM)
Outline: as §1

[15] = test system: RXRa homodimer (NR concentration 180 nM)
Outline: as §1

[16] = test system: THRa:RXRa (NR concentration 90 nM, RXRa partner concentration 90 nM)
Outline: as §1

[17] = test system: THRa homodimer (NR concentration 90 nM)
Outline: as §1

[18] = test system: VDR homodimer (NR concentration 270 nM)
Outline: as §1

| Sequence | PBM binding z-score [1] | PBM binding z-score [2] | PBM binding z-score [3] | PBM binding z-score [4] | PBM binding z-score [5] | PBM binding z-score [6] | PBM binding z-score [7] | PBM binding z-score [8] | PBM binding z-score [9] | PBM binding z-score [10] | PBM binding z-score [11] | PBM binding z-score [12] | PBM binding z-score [13] | PBM binding z-score [14] | PBM binding z-score [15] | PBM binding z-score [16] | PBM binding z-score [17] | PBM binding z-score [18] |
| --- | --- | --- | --- | --- | --- | --- | --- | --- | --- | --- | --- | --- | --- | --- | --- | --- | --- | --- |
| TCTATTAGTTGATTAGGGCAAGCGAAACAGCGGA | 1.88 | 1.33 | 0.35 | 0.93 | 0.455 | 0.314 | 0.381 | 0.428 | 1.01 | 0.893 | 0.589 | 0.429 | 0.466 | 0.689 | 0.305 | 0.409 | 0.23 | 0.398 |
| GGAACGAGGGCTTTCGAGTTGATAGCATGGCGAT | 0.386 | -0.141 | -0.402 | -0.448 | -0.921 | 0.129 | -0.343 | 0.0983 | -0.868 | -0.36 | -0.798 | -0.258 | -0.353 | 0.228 | -0.0785 | 0.893 | -0.983 | 0.344 |
| CCGACTGGGGCAGATAGGTTACCATACCATCCGG | 1.48 | 1.4 | -1.44 | -0.883 | 0.00162 | -0.407 | -0.499 | 0.117 | -0.193 | 0.804 | 0.817 | 0.424 | 0.518 | -0.658 | 0.262 | -0.181 | -0.391 | -0.573 |
| CGTCAAAGTTCAACTAAGGAAACGTAAAGCACGC | 0.565 | 1.62 | 1.02 | 0.369 | 3.9 | 4.87 | 2.97 | 4.48 | 1.12 | 5.19 | 3.66 | 5.97 | 6.45 | 4.6 | 4.94 | 4.5 | 0.0826 | 3.88 |
| GCTAGTTGGTCAGTAAAAGGGCACACACCGGTCG | 0.062 | 0.821 | 0.0138 | -0.25 | 1.05 | 0.368 | 0.0129 | 0.889 | 0.252 | 1.72 | 2.59 | 1.6 | 1.32 | -0.382 | 0.632 | 0.395 | -0.0299 | 0.271 |
| ACAGACAGGTGAATGAAGGTAACTCAGCTGGACG | 0.834 | 1.06 | 0.562 | -0.518 | -0.217 | -0.156 | -0.221 | 0.42 | -0.316 | 0.743 | 0.0507 | 0.439 | 0.784 | -0.296 | 0.534 | 2.08 | -0.448 | -0.781 |
| TCTAGTTGGTCACGGTGGTCACACACGACGGGTA | 2.21 | 3.35 | 1.54 | 0.923 | 0.94 | 0.537 | -0.191 | 0.741 | -0.155 | 1.93 | 1.58 | 1.53 | 1.77 | 0.312 | 0.842 | 0.234 | 0.0512 | -0.372 |
| CCTAGGAGGACAACAGGAGGTCAGAGCTGCCAGA | 0.869 | 0.949 | -0.763 | -0.811 | 1.47 | 2.11 | 0.811 | 2.48 | 0.684 | 2.79 | 3.64 | 3.49 | 3.47 | 0.503 | 2.25 | 2.82 | 1.1 | 1.4 |
